# Laboratory results: PubChem BioAssay AID1345085 (National Center for Advancing Translational Sciences (NCATS), 2018)
# Inconclusive results are not listed. Calls of active or inactive are those of the source. Calls come from the whole dose curve; as a rule, active = well fitted cell-killing curve with a large enough effect; inconclusive = small, poorly fitted or top-dose-only effect, or effect the other way; inactive = no such curve, though single readings can be large or run the other way.
# Test system: Tov-21-G
# Assay: Confirmatory qHTS for gynecologic anti-cancer compounds from libraries of approved drugs and bioactive compounds; note: nearly all actives have a fitted effect of over 55% in size
# Conditions: gynecologic cancer cell panel viability, ATPlite luminescence, 48 h; series mostly up to 57.7 µM
# Method in brief: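 Cells (1,000/well) were plated, left 16 h at 37 C/5% CO2, then given compound at 11 concentrations (1:3) from 57.5 uM to 0.977 nM for 48 h. ATPlite luminescence after 15 min at room temperature gave IC50 values.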
# Potency is the fitted concentration of half-maximal effect.
row,SMILES,Potency
1,CC1=C(CO)C(=O)O[C@@H]([C@@H](C)[C@H]2CC[C@H]3[C@@H]4C[C@H]5O[C@]56[C@@H](O)C=CC(=O)[C@]6(C)[C@H]4CC[C@]23C)C1,3.35 µM (active)
2,COc1cc(-c2nn(C3CCC(N4CCN(C(C)=O)CC4)CC3)c3ncnc(N)c23)ccc1NC(=O)c1cc2ccccc2n1C (centres undefined),1.09 µM (active)
3,Cc1c(NC(=O)OCC2COCCN2)cn2ncnc(Nc3ccc4c(cnn4Cc4cccc(F)c4)c3)c12 (centres undefined),3.06 µM (active)
4,Cc1ccc(-n2[nH]c(C)c(N=Nc3cccc(-c4cccc(C(=O)O)c4)c3O)c2=O)cc1C,inactive
5,CN(Cc1cnc2nc(N)nc(N)c2n1)c1ccc(C(=O)N[C@@H](CCC(=O)O)C(=O)O)cc1,inactive
6,CC(C)c1nn(-c2c(Cl)cccc2Cl)c2nc(Cc3ccc(OCCO)cc3)[nH]c(=O)c12,0.0863 µM (active)
7,Nc1nc(Cl)nc2c1ncn2C1OC(CO)C(O)C1F (centres undefined),3.43 µM (active)
8,COc1cc2c(Oc3ccc(-c4cnc(Nc5ccc(F)cc5)n(C)c4=O)cc3F)ccnc2cc1OCCCN1CCOCC1,19.3 µM (active)
9,COc1ccc(-c2cc3nccn3c(Nc3ncccc3C(N)=O)n2)cc1OC,4.85 µM (active)
10,CC(C)CC(=O)Nc1n[nH]c2c1CN(C(=O)C1CCN(C)CC1)C2(C)C,3.85 µM (active)
11,Nc1ccn([C@@H]2O[C@H](CO)[C@@H](O)C2(F)F)c(=O)n1,6.11 µM (active)
12,CCC(=O)N1CCN(c2ccc(-n3c(=O)ccc4cnc5ccc(-c6cnc7ccccc7c6)cc5c43)cc2C(F)(F)F)CC1,0.314 µM (active)
13,O=c1cc(CN2CCOCC2)occ1OCCCCCSc1ccnc2cc(C(F)(F)F)ccc12,inactive
14,COc1ccc(-c2ccc3c(N4CCOCC4C)nc(N4CCOCC4C)nc3n2)cc1CO (centres undefined),inactive
15,CNc1nc(Nc2ccc(C(=O)N3CCOCC3)cc2OC)ncc1Cl,inactive
16,CCCCc1nc2cc(/C=C/C(=O)NO)ccc2n1CCN(CC)CC,3.06 µM (active)
17,O=C1c2c(O)ccc(O)c2C(=O)c2c(NCCNCCO)ccc(NCCNCCO)c21,4.32 µM (active)
18,CC(C)Nc1cc(-c2c[nH]c(C(=O)N[C@H](CO)c3cccc(Cl)c3)c2)c(Cl)cn1,24.3 µM (active)
19,CC(C)C[C@H](NC(=O)[C@H](CCc1ccccc1)NC(=O)CN1CCOCC1)C(=O)N[C@@H](Cc1ccccc1)C(=O)N[C@@H](CC(C)C)C(=O)[C@@]1(C)CO1,2.17 µM (active)
20,CCCC(Nc1nc(-c2ccc(NC(=O)NCC)c(OC)c2)ncc1C)c1cccnc1 (centres undefined),0.0306 µM (active)
21,CC[C@@]1(O)C(=O)OCc2c1cc1n(c2=O)Cc2c-1nc1ccccc1c2/C=N/OC(C)(C)C,0.611 µM (active)
22,COc1cc2c(Nc3ccc(NC(=O)c4ccccc4)cc3)ncnc2cc1OCCCN1CCOCC1,19.3 µM (active)
23,O=C(CCCCCCNC(=O)c1cnc(N(c2ccccc2)c2ccccc2)nc1)NO,21.7 µM (active)
24,CCc1c2c(nc3ccc(OC(=O)N4CCC(N5CCCCC5)CC4)cc13)-c1cc3c(c(=O)n1C2)COC(=O)[C@]3(O)CC,21.7 µM (active)
25,CCn1c(-c2nonc2N)nc2c(C#CC(C)(C)O)ncc(OCC3CCCNC3)c21 (centres undefined),0.0306 µM (active)
26,Cc1cc(Nc2cc(N3CCN(C)CC3)nc(/C=C/c3ccccc3)n2)n[nH]1,1.72 µM (active)
27,O=C(c1ccc(F)c(F)c1Nc1ccc(I)cc1F)N1CC(O)([C@@H]2CCCCN2)C1,9.68 µM (active)
28,NC(=O)Nc1cc(-c2cccc(F)c2)sc1C(=O)NC1CCCNC1 (centres undefined),3.43 µM (active)
29,Cc1cnc(Nc2ccc(OCCN3CCCC3)cc2)nc1Nc1cccc(S(=O)(=O)NC(C)(C)C)c1,1.72 µM (active)
